Where a chain is given by its changes, count along the chain named. Over roughly 24,000 sequences, “enrichment r” has its median near 0.99; the highest 2% begin near 3.7. What follows is part of a selection rich in the highest values, with near analogues and random picks from the rest.

The chains are these.
T1: UNK ZnF1-3 (human, UniProt Q9C0B0 31-174)
T1 sequence: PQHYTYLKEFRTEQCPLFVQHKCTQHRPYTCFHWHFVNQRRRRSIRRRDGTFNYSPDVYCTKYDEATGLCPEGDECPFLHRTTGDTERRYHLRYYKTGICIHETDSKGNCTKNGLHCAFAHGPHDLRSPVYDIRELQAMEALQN

B1: chr17:34945718:34945719:+_ENSG00000005955_ENST00000304718|hu_hu|FALSE|FALSE (ssRNA)
RNA: GGGAGUUCUACAGUCCGACGAUCAUUUAACCGGCAGUAUUUAUUAAAUUUCUCCUUCAGAUGCUGUCGGUAUUGUUCUCUAUUGCUGUAGAAAGACUGGUUAUUAGCCAUAAAUGACUGUAUUUCAUCUUGUGAGAUAAAGAUCAACAGAGGAUUGAGCAUCA
B2: 90247206_90247326_4093_3pUTR_ENSMUSG00000012422_ENSMUST00000161568|mouse|control|control (ssRNA)
RNA: GGGAGUUCUACAGUCCGACGAUCUUCUCAGAAGUUAGUCAGGACCCCCUGUAACAAGGGCGAUUGCUAGCACCGUUUGAGAACAUUUAUUAUUACUAGAAGGUAACAAAGGAAGAGAAGAGCAGCCCUAAGAAUUUUCCAUUCCAACAGAGGAUUGAGCAUCA
B3: chr6:41757443:41757444:+_ENSG00000214736_ENST00000398881|hu_mus|hu_hu_hu_mus_False|98_98 (ssRNA)
RNA: GGGAGUUCUACAGUCCGACGAUCGAACCGUGCAGAGACCAGAGAAUAGCCGACACUGGGGGAUGGGGGGGCAGUGGGGGGGGGUUCAGGCAAGGAGAGGGAGUCAACUUCAGCUGCCACUCAGGUAGGAUCUUGUGGUCACAGCAACAGAGGAUUGAGCAUCA
B4: chr6:41757443:41757444:+_ENSG00000214736_ENST00000398881|hu_mus|hu_hu_hu_mus_False|48_98 (ssRNA)
RNA: B3 RNA with C90G, A95G
B5: 75758389_75758509_1054_3pUTR_ENSMUSG00000032932_ENSMUST00000046283|mouse|control|control (ssRNA)
RNA: GGGAGUUCUACAGUCCGACGAUCUCAGAAAGGCCAGGUCUAAACACUCUAUUCACAUGGUGACCAUCUCCUGGGGUGAGCUGGUCUUUUGGCAGUUCAGAGUCACCAUUCUGAGGUUCCUUGCUGUCCUUCCCCUCCACAGUGCAACAGAGGAUUGAGCAUCA
B6: chr16:14738297:14738298:+_ENSG00000103429_ENST00000261658|hu_mus|FALSE|FALSE (ssRNA)
RNA: GGGAGUUCUACAGUCCGACGAUCGUUCAAGGUGGUGGGGUUAACCAGGGUGUCGUAGCAGCAGUGGCAGGAGAACUCGCUCACAGAAAUCUGAGGGCCGCUGCUUCUGACAGGAUGCUCUUCCUCCUGCUCUCUCAUGCUCAGCAACAGAGGAUUGAGCAUCA
B7: chr6:41757443:41757444:+_ENSG00000214736_ENST00000398881|hu_mus|hu_hu_hu_mus_False|98_108 (ssRNA)
RNA: B3 RNA with C28U, G31C, C32U, A33G, G34C, A35U
B8: chr6:41757443:41757444:+_ENSG00000214736_ENST00000398881|hu_mus|hu_hu_hu_mus_False|78_98 (ssRNA)
RNA: B3 RNA with G58U, G61A, A62C, G64C, G65A, G66A

The assay has as its target T1, UNK ZnF1-3. In words: nsRBNS (natural sequence RNA bind-n-seq); RBNS binding buffer (assumed for nsRBNS): 25 mM Tris pH 7.5, 150 mM KCl, 3 mM MgCl2, 0.01% Triton X-100, 500 ug/ml BSA, 20 U/ml SUPERase-In, 4 C; UNK is unkempt and MSI1 is Musashi-1; names of the RNAs are library labels; protein concentration not given here; high values mean tight binding.
As to B1, the binding signal is 0.361 enrichment R. As for B2, the figure is 0.591 enrichment R; as for B3, 3.31 enrichment R. The same measure for B4: 5.8 enrichment R; for B5: 0.633 enrichment R.

Take B6: the binding signal stood at 0.931 enrichment R. As for B7, the figure is 4.46 enrichment R; as for B8, 1.9 enrichment R.

The values above are taken from publication PMC12136788.
